This note sets out measurements from article PMC8222333, “AsCas12a ultra nuclease facilitates the rapid generation of therapeutic cell medicines”.

Common to all, as to test: Spec-seq (native PAGE EMSA with sequencing of bound and unbound); 25 mM Tris-HCl pH 7.4, 150 mM KCl, 5 mM MgCl2, 10% glycerol, 1 mM DTT, 40 ng/uL salmon sperm DNA; 400 nM Cas12a, 480 nM crRNA, 50 nM library, 37 C 1 h; native PAGE at room temperature; high values mean tight binding
What all share (details): protein: recombinant
(In EMSA bound probe runs differently from free probe, usually more slowly.)

For assay [1], the target named is dAsCas12a E174R (Acidaminococcus sp., UniProt U2UMQ6 1-1307, E174R;D908A;E993A;D1235A).
For assay [2], the target named is dAsCas12a S542R (Acidaminococcus sp., UniProt U2UMQ6 1-1307, S542R;D908A;E993A;D1235A).
For assay [3], the target named is d-enCas12a (Acidaminococcus sp., UniProt U2UMQ6 1-1307, E174R;S542R;K548R;D908A;E993A;D1235A).
The target in assay [4] is d-enCas12a-Ultra (Acidaminococcus sp., UniProt U2UMQ6 1-1307, E174R;S542R;K548R;M537R;F870L;D908A;E993A;D1235A).

Positions count from the first letter of the chain named.
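Further: relative affinity from the bound to unbound sequence frequency ratio in Spec-seq.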

B1: TGCC (dsDNA)
DNA 1: GCTATCTAGTGCTCAGTACGCACTGTGCCAGGAAACTTCTGGCAGGACCAGGTCATGAGATCGGAAGAGCACACGTCTGAACTCCAGTCA
DNA 2: TGACTGGAGTTCAGACGTGTGCTCTTCCGATCTCATGACCTGGTCCTGCCAGAAGTTTCCTGGCACAGTGCGTACTGAGCACTAGATAGC
RNA: AAUUUCUACUCUUGUAGAUAGGAAACUUCUGGCAGGACC
As to B1, the binding signal is -8.73 lnKA in assay [1], -7.76 lnKA in assay [2], -1.44 lnKA in assay [3] and -0.407 lnKA in assay [4].

B2: ACCC (dsDNA)
DNA 1: B1 DNA 1 with T26A, G27C
DNA 2: B1 DNA 2 with C64G, A65T
RNA: B1 RNA
In the case of B2, the binding signal in assay [2] was -5.2 lnKA; in assay [3] it was -2.44 lnKA; in assay [4] it was -0.482 lnKA.

B3: AACC (dsDNA)
DNA 1: B1 DNA 1 with T26A, G27A
DNA 2: B1 DNA 2 with C64T, A65T
RNA: B1 RNA
For B3, the binding signal in assay [2] was -7.9 lnKA; in assay [3], -2.33 lnKA; in assay [4], -0.621 lnKA.

B4: AAGG (dsDNA)
DNA 1: B1 DNA 1 with T26A, G27A, C28G, C29G
DNA 2: B1 DNA 2 with G62C, G63C, C64T, A65T
RNA: B1 RNA
As for B4, the binding signal is -8.67 lnKA in assay [2], -5.8 lnKA in assay [3] and -3.49 lnKA in assay [4].

B5: ACAG (dsDNA)
DNA 1: B1 DNA 1 with T26A, G27C, C28A, C29G
DNA 2: B1 DNA 2 with G62C, G63T, C64G, A65T
RNA: B1 RNA
As for B5, the binding signal in assay [2] was -8.64 lnKA; in assay [3], -5.79 lnKA; in assay [4] it was -3.45 lnKA.

B6: AACT (dsDNA)
DNA 1: B1 DNA 1 with T26A, G27A, C29T
DNA 2: B1 DNA 2 with G62A, C64T, A65T
RNA: B1 RNA
On to B6, for which the figures for the binding signal in assay [2], in assay [3] and in assay [4] were -8.54 lnKA, -4.69 lnKA and -1.81 lnKA, respectively.

B7: AAGA (dsDNA)
DNA 1: B1 DNA 1 with T26A, G27A, C28G, C29A
DNA 2: B1 DNA 2 with G62T, G63C, C64T, A65T
RNA: B1 RNA
For B7, the binding signal in assay [2] was -8.52 lnKA; in assay [3], -5.74 lnKA; in assay [4], -3.38 lnKA.

B8: AACG (dsDNA)
DNA 1: B1 DNA 1 with T26A, G27A, C29G
DNA 2: B1 DNA 2 with G62C, C64T, A65T
RNA: B1 RNA
With B8, the binding signal in assay [2] is -8.29 lnKA; in assay [3] it was -4.8 lnKA; in assay [4] it was -2.04 lnKA.

B9: ACAC (dsDNA)
DNA 1: B1 DNA 1 with T26A, G27C, C28A
DNA 2: B1 DNA 2 with G63T, C64G, A65T
RNA: B1 RNA
In the case of B9, the binding signal in assay [2] was -8.48 lnKA; in assay [3], -5.72 lnKA; in assay [4] it was -3.38 lnKA.

B10: ACGA (dsDNA)
DNA 1: B1 DNA 1 with T26A, G27C, C28G, C29A
DNA 2: B1 DNA 2 with G62T, G63C, C64G, A65T
RNA: B1 RNA
For the molecule B10, the binding signal is -8.68 lnKA in assay [2], -5.84 lnKA in assay [3] and -3.39 lnKA in assay [4].

B11: AAAG (dsDNA)
DNA 1: B1 DNA 1 with T26A, G27A, C28A, C29G
DNA 2: B1 DNA 2 with G62C, G63T, C64T, A65T
RNA: B1 RNA
In the case of B11, the binding signal is -8.45 lnKA in assay [2], -5.7 lnKA in assay [3] and -3.44 lnKA in assay [4].

B12: AAAC (dsDNA)
DNA 1: B1 DNA 1 with T26A, G27A, C28A
DNA 2: B1 DNA 2 with G63T, C64T, A65T
RNA: B1 RNA
Take B12: the binding signal in assay [2] is -8.48 lnKA; in assay [3] it was -5.25 lnKA; in assay [4], -2.57 lnKA.

B13: AAAA (dsDNA)
DNA 1: B1 DNA 1 with T26A, G27A, C28A, C29A
DNA 2: B1 DNA 2 with G62T, G63T, C64T, A65T
RNA: B1 RNA
Consider B13, for which the binding signal in assay [2] was -8.41 lnKA; in assay [3], -5.66 lnKA; in assay [4] it was -3.17 lnKA.

B14: ACCG (dsDNA)
DNA 1: B1 DNA 1 with T26A, G27C, C29G
DNA 2: B1 DNA 2 with G62C, C64G, A65T
RNA: B1 RNA
As to B14, the results for the binding signal in assay [2], in assay [3] and in assay [4] were -6.71 lnKA, -4.92 lnKA and -1.45 lnKA, respectively.

B15: ACAA (dsDNA)
DNA 1: B1 DNA 1 with T26A, G27C, C28A, C29A
DNA 2: B1 DNA 2 with G62T, G63T, C64G, A65T
RNA: B1 RNA
As to B15, the results for the binding signal in assay [2], in assay [3] and in assay [4] were -8.6 lnKA, -5.98 lnKA and -3.44 lnKA, respectively.

B16: AAGT (dsDNA)
DNA 1: B1 DNA 1 with T26A, G27A, C28G, C29T
DNA 2: B1 DNA 2 with G62A, G63C, C64T, A65T
RNA: B1 RNA
B16: the binding signal in assay [2] is -8.46 lnKA; in assay [3], -5.71 lnKA; in assay [4] it was -3.41 lnKA.

B17: AACA (dsDNA)
DNA 1: B1 DNA 1 with T26A, G27A, C29A
DNA 2: B1 DNA 2 with G62T, C64T, A65T
RNA: B1 RNA
Regarding B17, the binding signal was -8.12 lnKA in assay [2], -2.72 lnKA in assay [3] and -0.706 lnKA in assay [4].
